Inconclusive results are not listed. The source made the active and inactive calls. Rule for the calls: active = hit-call score of the fitted dose curve at least 0.9, where 1 is the maximum; inconclusive = response in the unintended direction; inactive = score below 0.9.
read-out: organic anion transporter (SLCO1B1), SLCO1B1 (gene 10599); test: CLD_SLCO1B1_24hr: CellzDirect (CLD) Gene Expression Assay for organic anion transporter (SLCO1B1) at 24 hours (AID 2283690)
Method: CLD_24hr is a cell-based, multiplexed-readout assay that uses hepatocyte, a human liver primary cell, with measurements taken at 24 hours after chemical dosing in a 96-well plate.CLD_SLCO1B1_24hr is one of 16 assay component(s) measured or calculated from the CLD_24hr assay. It is designed to make measurements of mRNA induction, a form of inducible reporter, as detected with chemiluminescence signals by Quantitative Nuclease Protection Assay (qNPA) technology.Data from the assay component CLD_SLCO1B1_24hr was analyzed at the endpoint, CLD_SLCO1B1_24hr, in the positive analysis fitting direction relative to DMSO as the negative control and baseline of activity. Using a type of inducible reporter, gain-of-signal activity can be used to understand changes in the reporter gene as they relate to the gene SLCO1B1. Furthermore, this assay endpoint can be referred to as a primary readout. To generalize the intended target to other relatable targets, this assay endpoint is annotated to the transporter intended target family, where subfamily is organic anion transporter.
Human hepatocyte cultures were treated daily for two consecutive days with fresh dosing solutions containing appropriate concentrations of the 320 ToxCast chemicals (chemical identities were blinded to CellzDirect and other ToxCast collaborators), vehicle control (0.2% DMSO), and positive control inducers as summarized in Table 1. Due to the large number of treatment groups and chemicals examined, the ToxCast chemicals were divided into two groups (spanning two independent cultures of hepatocytes from separate donor preparations (Hu778: ToxCast plates 1 and 2; Hu776: ToxCast plates 3 and 4). Each preparation of human hepatocyte cultures was treated with respective vehicle control, medium only control, set of six positive controls/reference chemicals for the five hepatic receptor pathways, and a subset of eight of the ToxCast chemicals (indoxacarb, pyrithiobac-sodium, norflurazon, cyhalofop-butyl, methomyl, thiram, acetochlor, and propiconazole). These replicate data, coupled with internal replicates designed within the blinded ToxCast chemical library, provided additional data to evaluate interindividual differences between hepatocyte preparations and their potential impact on chemical profiles.Cell morphology and integrity were evaluated using phase-contrast microscopy as an indicator of hepatocyte cell health (Tyson & Green, 1987). Cultures for each treatment group (i.e., media, vehicle [0.2% DMSO], positive control inducers [multiple concentrations], and the ToxCast chemicals [multiple concentrations]) were observed and cell morphology was assessed relative to vehicle control cultures at each harvest time point (0, 6, 24, or 48 h). […] Images were evaluated at the conclusion of the study to assess changes in cell integrity and account for the effects of chemical exposure on uncharacteristic changes in concentration-dependent gene expression profiles. The results from these determinations of apparent cytotoxicity were annotated (yes/no) alongside the corresponding qNPA data for reference.At the conclusion of each treatment period, hepatocyte cultures (96-well) were washed with 1 volume of HBSS, lysed by addition of 25 ul ArrayPlate lysis buffer (HTG, Tucson, AZ), and 70 ul/well of Denaturation Oil, denatured by incubation at 95C for 10 min, and frozen at approximately -70C until analysis by nuclease protection assay (qNPA) (Roberts et al., 2007). For qNPA analysis, cell lysates were thawed at 50C for approximately 30 min, qNPA probes were added, and samples were incubated at 95C for 10 min to begin the detection process by denaturing the target RNA, dissociating the duplexes and secondary structure hybridization. At the conclusion of the hybridization period, S1 nuclease reagent was added to each sample to digest all nonprotected nucleotides at 50C for 60-90 min. […]

Q: `Cc1cc(C)nc(NC(=O)NS(=O)(=O)c2ccccc2C(=O)OC2COC2)n1` was tested. Which outcome did it give?
A: inactive

Q: Which outcome does the source give for `[2H]C1([2H])[n+]2ccccc2-c2cccc[n+]2C1([2H])[2H]` here?
A: inactive

Q: For `N#CN`, which outcome is on record?
A: inactive

Q: `COC(=O)c1ccccc1S(=O)(=O)NC(=O)Nc1nc(C)nc(OC)n1` was tested. Which outcome did it give?
A: inactive

Q: Which outcome does the source give for `Oc1ccc(Cl)cc1Cc1ccccc1` here?
A: inactive

Q: How did the outcome turn out when `CC[C@H](C)[C@H]1O[C@]2(C=C[C@@H]1C)C[C@@H]1C[C@@H](C/C=C(\C)[C@@H](O[C@H]3C[C@H](OC)[C@@H](O[C@H]4C[C@H](OC)[C@@H](O)[C@H](C)O4)[C@H](C)O3)[C@@H](C)/C=C/C=C3\CO[C@@H]4[C@H](O)C(C)=C[C@@H](C(=O)O1)[C@]34O)O2` (tested in a mixture with another compound) was run?
A: inactive

Q: `COP(=S)(OC)Oc1ccc([N+](=O)[O-])cc1` was tested. Which outcome did it give?
A: inactive

Q: For `CN1CSC(=S)N(C)C1`, which outcome is on record?
A: inactive

Q: `CC(C)OC(=O)Nc1cccc(Cl)c1` was tested. Which outcome did it give?
A: inactive

Q: With `O=C(O)C(F)(F)C(F)(F)C(F)(F)C(F)(F)C(F)(F)C(F)(F)C(F)(F)F` as the compound, how does the outcome read?
A: inactive

Q: Which outcome does the source give for `OCCOc1ccccc1` here?
A: inactive

Q: How did the outcome turn out when `Oc1cc(Cl)ccc1Oc1ccc(Cl)cc1Cl` was run?
A: inactive

Q: How did the outcome turn out when `O=C(Nc1ccccc1)Nc1cnns1` was run?
A: inactive

Q: For `CCOCN(C(=O)CCl)c1c(C)cccc1CC`, which outcome is on record?
A: inactive

Q: For `COP(=O)(OC)OC=C(Cl)Cl`, which outcome is on record?
A: inactive

Q: How did the outcome turn out when `CCc1ccc(C(=O)NN(C(=O)c2cc(C)cc(C)c2)C(C)(C)C)cc1` was run?
A: inactive

Q: Which outcome does the source give for `COC(=O)c1ccccc1S(=O)(=O)NC(=O)N(C)c1nc(C)nc(OC)n1` here?
A: inactive

Q: How did the outcome turn out when `CCS(=O)(=O)c1cccnc1S(=O)(=O)NC(=O)Nc1nc(OC)cc(OC)n1` was run?
A: inactive

Q: Which outcome does the source give for `CCN(CC)C(=O)SCc1ccc(Cl)cc1` here?
A: inactive

Q: `CC1(c2ccc(Oc3ccccc3)cc2)OC(=O)N(Nc2ccccc2)C1=O` (configuration not stated) was tested. Which outcome did it give?
A: inactive

Q: For `O=C1c2ccccc2C(=O)N1SC(Cl)(Cl)Cl`, which outcome is on record?
A: inactive

Q: With `COc1cc(OC)nc(NC(=O)NS(=O)(=O)c2cc(NC=O)ccc2C(=O)N(C)C)n1` as the compound, how does the outcome read?
A: inactive

Reference: PubChem BioAssay (EPA / NIEHS)
